The results in this text go back to PubChem BioAssay AID651814 (National Center for Advancing Translational Sciences (NCATS), 2012).

Molecules are shown by their SMILES. In all, about 2,100 compounds went through this assay and about 590 (28%) were called active. Not shown: some 42% with an inconclusive outcome. The list shows a part of the results. Unmarked numbers belong to inactive results. Calls follow the shape of the dose curve; as a rule, active = well fitted inhibition curve with a large enough effect; inconclusive = small, poorly fitted or top-dose-only effect; inactive = flat fitted curve, though single readings scatter.
Potency is read from the fitted curve at half-maximal effect.

This assay deals with DNA dC->dU-editing enzyme APOBEC-3F (Homo sapiens) (UniProt Q8IUX4). Put plainly: qHTS for inhibitors of Vif-A3F interactions: Cherry picks. Also: nearly all actives have a fitted effect of over 70% in size.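 As to max response: % of control where 0% means no effect; active compounds raise eYFP fluorescence by blocking Vif-driven A3F loss.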 The conditions noted are these: HeLa A3F-eYFP + Vif (tagged APOBEC3F with the HIV-1 protein that degrades it), eYFP fluorescence, 24 h. The method in brief: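 HeLa cells stably expressing A3F-eYFP plus Vif, cultured overnight, then exposed to compounds at several concentrations for 24 h at 37 deg C. Reduced Vif-driven degradation read as rising eYFP fluorescence (488 nm ex/500-530 nm em) by laser-scanning cytometry; MG132 as positive control.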
Chain of DNA dC->dU-editing enzyme APOBEC-3F (Homo sapiens) (Q8IUX4 whole entry, looked up): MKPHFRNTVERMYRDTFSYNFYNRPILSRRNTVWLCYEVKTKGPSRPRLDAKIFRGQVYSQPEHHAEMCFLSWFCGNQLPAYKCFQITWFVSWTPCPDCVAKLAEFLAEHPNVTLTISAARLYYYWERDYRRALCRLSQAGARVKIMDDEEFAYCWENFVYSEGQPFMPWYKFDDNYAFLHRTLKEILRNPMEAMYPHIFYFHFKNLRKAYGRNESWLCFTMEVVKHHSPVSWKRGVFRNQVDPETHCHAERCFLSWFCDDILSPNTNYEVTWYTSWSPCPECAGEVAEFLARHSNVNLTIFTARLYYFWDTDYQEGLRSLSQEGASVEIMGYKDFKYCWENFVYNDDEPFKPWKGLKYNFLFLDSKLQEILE
As for `Cc1ccc(CSc2nc(-c3ccc(C(C)(C)C)cc3)nc3cc(=O)[nH]n23)cc1`, the max response is -0.911%. Take `C=CCN1C(=O)/C(=C2/Sc3ccc(OC)cc3N2CC)SC1=S`: the Potency was 9.2 µM (active).

Consider `O=C(Nc1cc(Cl)ccc1-n1cncn1)c1ccc([N+](=O)[O-])s1`, for which the Potency was 15.8 µM (active). Turning to `CNc1ccc(/C=C/c2ccnc3ccccc23)cc1`, the Potency is 14.6 µM (active). As to `Cc1nc2cc(NC(=O)CSc3nc4c(C)cccc4cc3C#N)ccc2s1`, the Potency was 11.6 µM (active). `COC(=O)[C@@]1(Cc2ccccc2)[C@@H]2C(=CC(=O)[C@H]2CC(=O)C(=O)N(C)C)CN1C(=O)c1ccccc1`: the max response is -26.2%. `CCOc1ccc2nc(NC(=O)c3nc(SC(C)C)ncc3Cl)sc2c1`: the max response is -25.8%.

With `COc1cc(CNCCSc2nnnn2C)ccc1OCc1c(F)cccc1Cl`, the max response is -4.2%. For the molecule `COc1cccc(NC(=O)c2oc3ccc(S(=O)(=O)N4CCC5(CC4)OCCO5)cc3c2C)c1`, the max response was -28.1%. For `Cc1ccc(NC(=O)c2ccc([N+](=O)[O-])s2)cc1S(=O)(=O)N1CCOCC1`, the max response is -11.7%. As to `Cc1cc(/C=C/c2ccnc3ccccc23)ccc1N(C)C`, the Potency was 8.2 µM (active).

As to `N#C/C(=C\c1ccc(-c2ccc(F)cc2F)o1)c1nc2ccccc2[nH]1`, the Potency is 20.6 µM (active).

In the case of `O=C(N/N=C/c1ccc([N+](=O)[O-])o1)c1cc2c(ccc3ccccc32)o1`, the Potency is 9.2 µM (active). As for `CCN(CC)C(=O)CSC(Nc1cccc(F)c1)=C(C#N)C#N`, the max response is -4.73%. The same measure, in the same setting: as for `Cn1nnnc1SCCNCc1cc(Br)ccc1OCc1ccccc1Cl`, the figure is -14.7%. As to `COc1cccc(NC(=O)c2sc3nc(C)c(C(=O)Nc4ccc(C)cc4C)c(-c4ccco4)c3c2N)c1`, the max response was -5.66%. Consider `O=C(NCc1ccco1)C1Cc2c(-c3cccc(F)c3)ccnc2O1` (stereo unspecified), for which the max response was -27.2%.

Regarding `NC(=S)N/N=C/c1ccccc1OC(=O)/C=C/c1ccccc1`, the max response was -3.11%.

Take `COc1ccccc1-c1cc(C(=O)NN)[nH]n1`: the max response is 7.62%. Regarding `O=C(N=c1ccn(-c2nc3ccccc3nc2NS(=O)(=O)c2ccc(Cl)cc2)cc1)c1cccs1`, the Potency was 13 µM (active). As for `COc1cc(/C=C2/SC(=Nc3ccc(O)cc3)NC2=O)ccc1O`, the Potency was 16.4 µM (active).

For `O=C(Cc1nc2ccccc2[nH]c1=O)c1ccc(Cl)cc1`, the Potency is 18.4 µM (active). In the case of `Cc1cc(OCC(=O)Nc2nnc(C3CC3)s2)ccc1Cl`, the max response is 2.35%. Turning to `CN(C)c1ccc2nc3c(=O)[nH]c(=O)nc-3n(CC(O)C(O)C(O)CO)c2c1` (stereo unspecified), the max response was -2.88%. In the case of `COc1ccc(C(=O)Nc2cc(C(C)=O)c(/C=C/N(C)C)oc2=O)cc1`, the Potency was 11.2 µM (active). For `Cc1c(Cl)cccc1-c1ccc(/C=C(\C#N)c2nc3ccccc3[nH]2)o1`, the Potency is 20.6 µM (active).

On to `COc1cccc(-c2ccc3c(N)c(C(=O)c4ccc(Br)cc4)sc3n2)c1`, for which the Potency was 10.3 µM (active). For `CN(C)c1ccc(/C=C2\SC(=S)N(Nc3ncc(C(F)(F)F)cc3Cl)C2=O)cc1`, the Potency was 5.8 µM (active).

Turning to `CC(/C=C/c1ccc(N(C)C)cc1)=N\N=C(/N)SC1CC(=O)N(c2ccc(C(=O)O)cc2)C1=O` (stereo unspecified), the max response is -20.3%.

Turning to `COc1ccc(NC(=O)/C(C#N)=C/C=C/c2ccco2)cc1`, the max response is -30%. Turning to `CCN(CC)c1ccc(NC(=O)CSc2nc(C3CC3)nc3ccccc23)cc1C`, the max response was -22.1%. As for `CCOC(=O)N1CCC(Nc2nc3ccccc3n3nnnc23)CC1`, the max response was -9.96%.

Consider `COc1cc(C=C2C(=O)c3ccccc3C2=O)cc(OC)c1OC`, for which the max response was -7.21%.

As to `CN(C)c1ccc(/C=C/c2ccnc3ccccc23)c(N)c1`, the Potency is 7.31 µM (active). With `CCN(CC)c1ccc2cc(-c3nnc(-c4ccccc4)o3)c(=O)oc2c1`, the Potency is 0.0994 µM (active). Regarding `CCCCN1C(=O)c2cccc3cc(O)cc(c23)C1=O`, the max response was -4.14%. `CCN1CCc2c(sc(NC(=O)c3ccc(S(=O)(=O)N(CC)c4ccccc4)cc3)c2C(N)=O)C1`: the Potency is 9.94 µM (active).

On to `COC(=O)c1[nH]c2c(c1C(=O)OC)CCc1ccccc1-2`, for which the max response is -7.85%. Consider `CCOC(=O)c1ccc(/C=C2/C=C(c3ccccc3)N(c3ccc(Cl)c(C(=O)O)c3)C2=O)cc1`, for which the Potency is 20.6 µM (active). As for `C/C(CCC(C)C)=N\NC(=S)NCc1ccccc1`, the max response was -4.2%. As to `O=C(CSc1nc(-c2ccco2)cc(C(F)(F)F)n1)Nc1cccnc1`, the max response is -24.4%.

For `COc1ccc(N=Cc2sc(O)c3ccccc23)cc1`, the Potency is 8.86 µM (active).

On to `Cc1cc(-c2ccccc2)nc(N/N=C/c2ccccc2F)n1`, for which the max response is -4.11%. In the case of `Cc1ccc(-c2nc(SCCOc3ccccc3C)n3[nH]c(=O)cc3n2)cc1`, the max response is 1.28%. In the case of `COc1ccc(OC)c(/C=C/c2nc3ccccc3[nH]c2=O)c1`, the Potency was 18.4 µM (active). On to `N#CC(C(=S)Nc1ccccc1)c1nc2ccccc2[nH]1` (stereo unspecified), for which the max response was -16.9%. For the molecule `C=C(NC(=O)C(=C)NC(=O)c1csc(C2=NC3c4csc(n4)C4NC(=O)c5csc(n5)C(C(C)(O)C(C)O)NC(=O)C5CSC(=N5)/C(=C/C)NC(=O)C(C(C)O)NC(=O)c5csc(n5)C3(CC2)NC(=O)C(C)NC(=O)C(=C)NC(=O)C(=C)NC(=O)C(C(C)C)NC2C=Cc3c(C(C)O)cc(nc3C2O)C(=O)OC4C)n1)C(N)=O` (stereo unspecified), the Potency is 12.5 µM (active).

Take `CS(=O)(=O)Nc1ccc(C2=NN(S(=O)(=O)c3ccccc3)C(c3cccs3)C2)cc1` (stereo unspecified): the max response is -22.9%. With `CCOC(=O)c1c(-c2ccc(OC)cc2)csc1/N=C/C1=C(O)CCCC1=O`, the max response was -6.09%. Consider `CCSC1=N/C(=C\C=C2/Oc3ccccc3N2CC)C(=O)S1`, for which the Potency was 20.6 µM (active).

Consider `CCOC(=O)N1CCC(Nc2nc3ccccc3nc2NS(=O)(=O)c2ccc(Cl)cc2)CC1`, for which the max response was -1.97%. Turning to `COc1ccc(-n2c(O)c(/C=N/NS(=O)(=O)c3cc(C)ccc3C)c3ccccc3c2=O)cc1OC`, the Potency was 14.6 µM (active). On to `COc1cc(OC)c(/C=C/c2ccnc3ccccc23)c(OC)c1`, for which the Potency is 14.6 µM (active). Regarding `CN(C)c1ccc(/C=C/c2cnnc3ccccc23)cc1`, the Potency was 20.6 µM (active). On to `O=[N+]([O-])c1ccccc1C1Nc2cccc3cccc(c23)N1`, for which the max response is 1.22%. Turning to `Cc1ccc(N2C(=O)c3cccc4c(N5CCN(C)CC5)ccc(c34)C2=O)c2cccnc12`, the Potency is 17.7 µM (active). For the molecule `COc1cc(/C=N/Nc2cc(C)nc(NS(=O)(=O)c3ccccc3)n2)ccc1O`, the max response is 2.36%. In the case of `Cc1c(C)n(Cc2ccccc2)c2ccc(C(=O)NCc3ccco3)cc12`, the max response is -24.7%. Take `Cc1cc(C)cc(NC(=S)NC(=O)C2CC2)c1`: the max response was -4.35%. Turning to `CN(/N=C/c1ccc(-c2ccc([N+](=O)[O-])cc2)o1)c1ccccc1`, the Potency is 0.731 µM (active).

`COc1cc(/C=C2/SC(=S)N(CCC(=O)Nc3ccccc3)C2=O)cc(OC)c1OC`: the Potency was 18.4 µM (active).

On to `CC(=O)Nc1sc(/C(C#N)=C/c2ccc(Cl)c(Cl)c2)nc1-c1ccc(C)cc1`, for which the Potency was 2.59 µM (active). In the case of `Cn1c(N)c(-c2ccccc2)c2ccc([N+](=O)[O-])cc2c1=O`, the Potency is 4.98 µM (active). For the molecule `CCOC1=C/C(=C/c2c(N)n3nc(-c4ccccc4)sc3nc2=O)C=CC1=O`, the max response is 3.18%. Same read-out and setting: as for `N#C/C(=C/c1ccc(N2CCCCCC2)o1)c1cccc(F)c1`, the figure is -26.2%. With `COc1ccc(-n2c(O)c(/C=N/NS(=O)(=O)c3ccc(C)c([N+](=O)[O-])c3)c3ccccc3c2=O)cc1OC`, the Potency was 14.6 µM (active). Consider `COc1ccc(/C=C2/CSC/C(=C/c3ccc(OC)c(OC)c3)C2=O)cc1OC`, for which the Potency was 5.59 µM (active). For `CCOC(=O)Cc1csc(NC(=O)c2sc3nc4c(C)cc(C)cc4cc3c2N)n1`, the Potency is 20.6 µM (active). Same read-out and setting: as for `Cn1c(/C=C/c2ccc([N+](=O)[O-])o2)nc2ccccc2c1=O`, the figure is 16.4 µM (active); as for `CC(=O)c1sc2nc(-c3cccs3)cc(C(F)(F)F)c2c1N`, 7.31 µM (active). As to `Cc1c(=O)n(OCc2ccc(Cl)cc2)c2ccccc2[n+]1[O-]`, the max response is -8.69%. Regarding `Cc1ccccc1OCC(=O)N/N=C/c1ccc(N(C)C)cc1`, the max response was -27.7%. Consider `CC(=O)c1cccc(-c2ccnc3c2CC(C(=O)Nc2cccc(NS(C)(=O)=O)c2)O3)c1` (stereo unspecified), for which the max response is -25.6%. In the case of `CC(=O)c1cccc(NC(=O)/C=C/c2ccc([N+](=O)[O-])s2)c1`, the Potency was 5.17 µM (active). `O=C(CC1CC2CCC1C2)Nc1nc(-c2ccccn2)cs1` (stereo unspecified): the max response is 0.305%. With `S=C(Nc1ccccc1)N1CCn2c1nc1ccccc12`, the max response was -7.52%.

Take `Nc1c(C(=O)Nc2nc3ccccc3s2)sc2nc(-c3cccs3)ccc12`: the Potency is 20.6 µM (active).

Regarding `COc1ccc2nc3ccccc3nc2c1NC(=O)c1ccc(Cl)cc1`, the Potency was 16.4 µM (active). On to `COc1ccccc1N1N=C(c2ccc([N+](=O)[O-])cc2)CC1c1ccccc1` (stereo unspecified), for which the Potency was 1.12 µM (active).

For `CN1/C(=C\C=C2/SC(=S)N(CC(=O)O)C2=O)C(C)(C)c2ccccc21`, the max response is -6.86%.

As for `CCN1/C(=C/C=C2/SC(=Nc3cccc4ncccc34)N(C)C2=O)Sc2ccccc21`, the Potency was 16.4 µM (active).

In the case of `COc1ccc(C(=O)C[n+]2cccc3cc(Cl)ccc32)cc1`, the Potency is 18.4 µM (active). `Cc1ccccc1N1C(=O)c2cccc3c(N(C)CCO)ccc(c23)C1=O`: the max response was -29.5%. With `COc1cc(N2CCCC2)c(OC)cc1/C=C(/C#N)c1ccc(F)cc1`, the Potency is 20.6 µM (active). On to `CC(C)(C)c1ccc(OCC(=O)Nc2ccc3c4c(cccc24)C(=O)NC3=O)cc1`, for which the max response was 5.82%. Still for that read-out and setting: then `CC(C)c1cccc(-c2ccc3c(c2)S(=O)(=O)c2cccc(C(=O)NCc4ccccc4)c2C3=O)c1`, with -28.2%.

Consider `O=C(NNC1=Nc2cccc3cccc1c23)c1ccc(Br)cc1`, for which the Potency is 16.4 µM (active).

Take `CC(=O)c1cccc(NC(=S)N2c3ccccc3CC2C)c1` (stereo unspecified): the max response was 9.61%.

As for `Cc1ccc(-n2c(O)c(/C=C3/C(c4ccccc4)=Nc4ccccc43)c(=O)[nH]c2=O)cc1`, the max response was -12.3%. Take `Cc1ccc2c(c1)sc(-c1ccc(N(C)C)cc1)[n+]2C`: the Potency is 18.4 µM (active). On to `CCN1/C(=C/c2ccc3ccccc3[n+]2CC)C=Cc2ccccc21`, for which the max response was -17%.
